SMILES strings stand for the structures. Inconclusive results are not listed. Calls of active or inactive are those of the source. The call rests on the fitted dose curve; in most records, active means well fitted inhibition curve with a large enough effect; inconclusive means small, poorly fitted or top-dose-only effect; inactive means no such curve, though single readings can be large or run the other way.

A short description of the test: qHTS for Inhibitors of ATXN expression: Validation (AID 588378). Further: nearly all actives have a fitted effect of over 75% in size. The following applies: cell-based ATXN2 expression reporter assay, luminescence; series mostly up to 57.1 µM. The text has this:
Spinocerebellar ataxia type 2 (SCA2) is a multisystem neurodegenerative disease caused by a dominantly-acting mutation leading to expansion of a polyQ domain in the ataxin-2 protein (ATXN2). SCA2 patients develop progressive ataxia and later lose function in other neuronal systems. Prominent parkinsonian signs develop in some patients. Similar to many neurodegenerative disorders, no symptomatic or disease-modifying treatments are known.
The primary objective of project is to identify compounds inhibiting ATXN2 expression and to test them for efficacy in SCA2 mouse models. To this end, in a collaboration between Dr. Daniel Scoles and scientists at NCGC, a cell-based assay adapted to high-throughput screening has been developed to screen the NIH Molecular Libraries Small Molecule Repository (MLSMR).
NIH Chemical Genomics Center [NCGC]
NIH Molecular Libraries Probe Centers Network [MLPCN]
Assay Submitter (PI): Stefan Pulst and Daniel Scoles, University of Utah
4 ul of HEK293-ATXN2-FFLuc cell suspension (TBD cells/microL in phenol-red free DMEM) are dispensed into Greiner white solid bottom 1536-well assay plates, yielding a final well density of TBD cells/well. Plates are incubated for 2 hrs at 37 degrees C in 5% humidified CO2 to allow cell attachment. Compounds are then transferred via Kalypsys pin tool equipped with 1536-pin array (10nl slotted pins, V&P Scientific, San Diego, CA). In addition, duplicate serial dilutions of the control compounds ChemBridge 5553825, a previously identified ATXN2 expression inhibitor, and a known luciferase inhibitor, are pin-transferred. After incubation at 37 degrees C in 5% humidified CO2 for 24 hrs, CellTiter-Fluor reagent (1 ul) (Promega, Madison, WI) is then added and plates are incubated for 30 minutes, before being transferred to a ViewLux high-throughput CCD imager (PerkinElmer), wherein single end-point fluorescence measurements are acquired using the 405 nm excitation/525 nm emission filter set to assess cell viability. Next, Bright-Glo luciferase substrate detection reagent (3 ul) (Promega, Madison, WI) is added to each well and incubated for an additional 5 minutes. Luminescence is then measured on the ViewLux imager equipped with a clear emission filter using a 2 sec exposure.
A general note: qHTS replaces the single test concentration by a dilution series.
Regarding `Cc1cnc(NC(=O)C2=C(O)c3ccccc3S(=O)(=O)N2C)s1`, the call was inactive.

`CCn1cc(C(=O)O)c(=O)c2cc(F)c(N3CCNC(C)C3)c(F)c21` (stereo not given): the result was inactive.

Regarding `Cc1cn[nH]c1`, the call was inactive.

With `CCOC(=O)N1CCC(=C2c3ccc(Cl)cc3CCc3cccnc32)CC1`, the outcome was inactive.

As to `NCCCC(N)(C(=O)O)C(F)F` (stereo not given), the outcome was inactive.

For `Oc1ccc(C2CNCCc3c2cc(O)c(O)c3Cl)cc1` (stereo not given), the molecule was classed as inactive.

As to `O=c1[nH]cnc2[nH]ncc12`, the outcome was inactive.

`C[C@]12CCC(=O)C=C1CC[C@@H]1[C@@H]2[C@@H](O)C[C@@]2(C)[C@H]1CC[C@]2(O)C(=O)CO`: the molecule was called inactive.

In the case of `Nc1ccc(S(=O)(=O)Nc2ccnn2-c2ccccc2)cc1`, the molecule was called inactive.

On to `O=NN(CCCl)C(=O)NCCCl`, for which the call was inactive.

As for `O=C1CCc2cc(OCCCCc3nnnn3C3CCCCC3)ccc2N1`, the molecule was called inactive.

In the case of `Cc1[nH]c(=O)c(C#N)cc1-c1ccncc1`, the call was inactive.

Consider `N=c1nc(N2CCCCC2)cc(N)n1O`, for which the molecule was called inactive.

For the molecule `CC(C)(Sc1ccc(CCN(CCCCC2CCCCC2)C(=O)NC2CCCCC2)cc1)C(=O)O`, the call was inactive.

Take `CCOC(=O)C1=C[C@]2(CC)CCCN3CCc4c(n1c1ccccc41)[C@@H]32`: the result was inactive.

For the molecule `Clc1cccc(Cl)c1NC1=NCCN1`, the outcome was inactive.

On to `NC(N)=NC(=O)c1nc(Cl)c(N)nc1N`, for which the outcome was inactive.

With `O=C(Nc1nc2ccccc2n1CCN1CCOCC1)c1cccc([N+](=O)[O-])c1`, the outcome was inactive.

Turning to `Cc1ccccc1C(OCCN(C)C)c1ccccc1` (stereo not given), the call was inactive.

On to `Nc1nc2c(ncn2COCCO)c(=O)[nH]1`, for which the result was inactive.

In the case of `c1ccc([C@H]2CN3CCSC3=N2)cc1`, the outcome was inactive.

As for `Cn1cnc([N+](=O)[O-])c1Sc1ncnc2nc[nH]c12`, the molecule was called inactive.

For `Nc1nc2ccc(OC(F)(F)F)cc2s1`, the outcome was inactive.

For `O=C(O)COCCN1CCN(C(c2ccccc2)c2ccc(Cl)cc2)CC1` (stereo not given), the molecule was classed as inactive.

As for `CC(C)C[C@H](NC(=O)[C@@H](O)[C@H](N)Cc1ccccc1)C(=O)O`, the outcome was inactive.

Turning to `NC[C@H](O)c1ccc(O)c(O)c1`, the molecule was called inactive.

In the case of `CCCC(CCC)C(=O)O`, the molecule was called inactive.

For `CNC[C@H](O)c1cccc(O)c1`, the result was inactive.

Regarding `CC(C)NCC(O)COc1ccc(COCCOC(C)C)cc1` (stereo not given), the molecule was classed as inactive.

As for `NC(=O)c1cnccn1`, the outcome was inactive.

With `OC(CN1CCC(Cc2ccc(F)cc2)CC1)c1ccc(Cl)cc1` (stereo not given), the outcome was inactive.

Take `N[C@@H]1CONC1=O`: the molecule was called inactive.

For the molecule `C1COC(NC(C2CC2)C2CC2)=N1`, the result was inactive.

Turning to `NS(=O)(=O)c1cc2c(cc1Cl)NC=NS2(=O)=O`, the result was inactive.

Turning to `CC(C)(C)NCC(O)c1ccc(O)c(CO)c1` (stereo not given), the call was inactive.

As to `O=c1n(CCCN2CCN(c3cccc(Cl)c3)CC2)nc2ccccn12`, the call was inactive.

With `Nc1ncnc2nc(-c3ccc(N4CCOCC4)nc3)cc(-c3cccc(Br)c3)c12`, the outcome was inactive.

In the case of `O=C1CCC(N2C(=O)c3ccccc3C2=O)C(=O)N1` (stereo not given), the call was inactive.

`CC(=O)Oc1ccccc1C(=O)O`: the molecule was called inactive.

With `CC(C[N+](C)(C)C)OC(N)=O` (stereo not given), the result was inactive.

The values above are taken from PubChem BioAssay (NCATS).
